Data from PubChem BioAssay AID540335 (Broad Institute, 2011).
In all, about 1,300 compounds went through this assay and about 270 (21%) were called active.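 Rule for the calls: active = dose-dependent rise or fall in viability, either side of zero, with half-maximal concentration at or below a set limit; inconclusive = flat curve at 30 to 70% viability loss, or poor fit; inactive = flat within 30% either way, or potency beyond limit.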 Not all results are given here. Entries with a potency or affinity are not part of this list.

Experiment: A375 melanoma cell viability reduction, dose response, counter-screen for MITF modulator project, cherry-pick samples, set 2 (AID 540335);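 note: A375 human melanoma cells which do not depend on MITF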
Settings: CellTiter-Glo ATP luminescence, 24 h; series mostly up to 35 µM

Row | SMILES | outcome
1 | COc1cc(OC)cc(-c2oc(=O)c3cc(OC)c(OC)cc3c2C(F)(F)F)c1 | inactive
2 | CCN1CCN(c2ccc(Nc3ccnc4ccccc34)cc2)CC1 | inactive
3 | CCOc1ccc(NC(=O)Nc2cccc(C(=O)O)c2)cc1 | inactive
4 | O=C(Nc1nnc(Cc2ccccc2)s1)c1ccccc1 | inactive
5 | Cc1ccc(/C=N/Nc2ccc(C(=O)O)cc2)s1 | inactive
6 | O=C(c1ccc([N+](=O)[O-])s1)N1CCN(c2ccccn2)CC1 | inactive
7 | C/C(=N\NC(=O)C(c1ccccc1)c1ccccc1)c1ccccn1 | inactive
8 | O=c1c2ccccc2cnn1CCOc1ccccc1 | inactive
9 | Cc1nc2ccccc2n1/N=C/c1ccc([N+](=O)[O-])s1 | inactive
10 | CN(C)C1CCN(Cc2cc(COCc3ccccc3)c3cccnc3c2O)C1 (stereo not given) | inactive
11 | CCCOCc1ccc(O)c2ncccc12 | inactive
12 | Cc1cc(C(C)(C)C)cc(C)c1Cn1c2[n+](c3ccc(C(F)(F)F)cc31)CCCCC2 | inactive
13 | Cc1ccc(-n2nnnc2CNC(=O)c2ccc([N+](=O)[O-])o2)cc1C | inactive
14 | Cc1nc2nc(C)c(NS(=O)(=O)c3ccc4c(c3)CCCC4)c(=O)n2[nH]1 | inactive
15 | CCCN(CCC)C1=CC(=[N+]2CCCC2)CC(C)(C)C1 | inactive
16 | CN(Cc1ccccc1)C1=CC(=[N+]2CCCC2)CC(C)(C)C1 | inactive
17 | CN(C)S(=O)(=O)c1ccc(-c2csc(N/N=C/c3ccco3)n2)cc1 | inactive
18 | COc1ccc(C(=O)N/N=C/c2cc(Br)ccc2O)cc1OC | inactive
19 | CCOc1ccc(N/C=C/C(=O)c2ccc(OC)c(OC)c2)cc1 | inactive
20 | Cc1ccc(-c2n[nH]c(=O)c3ccccc23)cc1S(=O)(=O)NCC1CCCO1 (stereo not given) | inactive
21 | COc1ccc(C(=O)/C=C/C(=O)N(CC(=O)NC2CCCCC2)Cc2ccc(F)cc2)c(O)c1 | inactive
22 | COc1ccc(N/N=C/c2c(C(=O)O)ccc3ccccc23)cc1 | inactive

Row | SMILES | outcome
23 | COc1ccc(NC(=O)NC(=O)c2ccccc2)cc1 | inactive
24 | N#CC(C#N)=C1C=CC=CN1/C(=C\c1ccco1)C(=O)c1ccc(Cl)cc1 | inactive
25 | COc1ccccc1-c1cc(C(F)(F)F)nc(S(C)(=O)=O)n1 | inactive
26 | Cc1ccc2c(C(=O)CCl)c(C)[nH]c2c1 | inactive
27 | O=S(=O)(CC(CN1CCCCC1)N1CCCCC1)c1ccc2ccccc2c1 (stereo not given) | inactive
28 | COc1ccc(C(=O)C(CN2CCOCC2)c2ccccc2)cc1 (stereo not given) | inactive
29 | CC(NC(=O)C12CC3CC(CC(C3)C1)C2)C(=O)NN=Cc1ccc([N+](=O)[O-])o1 (stereo not given) | inactive
30 | COC1=C(c2ccccc2)C(=O)c2ccccc2C1=O | inactive
31 | COc1ccc(-c2nc(-c3ccccc3OC)no2)cc1OC | inactive
32 | CN1CCN(C2=C(NS(=O)(=O)c3cccs3)C(=O)c3ccccc3C2=O)CC1 | inactive
33 | COc1ccc2nc(C)cc(NCc3cccc(C(F)(F)F)c3)c2c1 | inactive
34 | O=C1C=CC(=C(c2ccc(O)cc2)c2ccc(O)cc2)C=C1 | inactive
35 | CC(C)(C)C(=O)/C(=C/c1ccncc1)n1cncn1 | inactive
36 | O=C(Nc1ccc2oc(-c3cccnc3)nc2c1)c1ccc([N+](=O)[O-])o1 | inactive
37 | COc1ccccc1NC(=O)c1nc(S(=O)(=O)Cc2ccccc2)ncc1Cl | inactive
38 | CC(=O)Nc1ccc(NC(=O)c2nc(S(=O)(=O)Cc3ccccc3)ncc2Cl)cc1 | inactive
39 | Cc1ccc(C(=O)c2cccc(N)c2)cc1C | inactive
40 | COc1cc(NC(=O)COc2cc(O)c3c(c2)OC(C)(C)CC3=O)cc(OC)c1OC | inactive
41 | O=C(CCl)Nc1cccc(S(=O)(=O)N2CCCCCC2)c1 | inactive
42 | Cc1cc(/C(N)=N/OC(=O)c2ccc(Cl)cc2)no1 | inactive
43 | CCCCN1CCc2c1nc1ccc(Br)cc1c2N | inactive
44 | O=C(COC(=O)c1ccccc1C(=O)c1ccc(Cl)c([N+](=O)[O-])c1)NC1CC1 | inactive

Row | SMILES | outcome
45 | CCOc1ccc(-c2ccc(SC)nn2)cc1 | inactive
46 | Cc1ccc(C(=O)N/N=C\c2ccc([N+](=O)[O-])s2)cn1 | inactive
47 | CCN(CC)CCNC(=O)C1CCN(S(=O)(=O)c2c(C)noc2/C=C/c2ccccc2F)CC1 | inactive
48 | Cc1cc(C)cc(OCC(=O)N/N=C/c2ccc([N+](=O)[O-])o2)c1 | inactive
49 | N=c1n(CCN2CCCC2)c2ccccc2n1CC(O)c1ccc(Cl)c(Cl)c1 (stereo not given) | inactive
50 | O=C(CNc1cccc2ccccc12)N/N=C/c1ccc([N+](=O)[O-])o1 | inactive
51 | Cc1ccccc1C(=O)N/N=C/c1ccc([N+](=O)[O-])s1 | inactive
52 | Cc1cc2ncn(/N=C/c3ccc([N+](=O)[O-])o3)c2cc1C | inactive
53 | O=C(N/N=C/c1ccc([N+](=O)[O-])o1)c1cc2ccccc2o1 | inactive
54 | CC1(C(=O)N/N=C/c2ccc([N+](=O)[O-])o2)CC1(Br)Br (stereo not given) | inactive
55 | CCOC(=O)CCc1ccc(NC(=O)/C=C/c2ccc([N+](=O)[O-])o2)cc1 | inactive
56 | CC(C)n1cc(/C=C/c2cc[n+](C)cc2)c2ccccc21 | inactive
57 | CCOc1ccc(-n2c(C)cc(C(=O)CCl)c2C)cc1 | inactive
58 | COc1ccc(-n2c(C)cc(C(=O)CCl)c2C)cc1 | inactive
59 | O=C(Nc1ccc2nc3n(c(=O)c2c1)CCCCC3)c1cc([N+](=O)[O-])ccc1F | inactive
60 | CCOC(=O)c1nnn(-c2ccc([N+](=O)[O-])cc2[N+](=O)[O-])c1C | inactive
61 | Cc1ccc(NC(=O)CCl)cc1S(=O)(=O)N1CCCCCC1 | inactive
62 | O=C(Nc1ccc(-c2nc3ncccc3o2)cc1)c1ccc([N+](=O)[O-])o1 | inactive
63 | CCN(CC)CCn1nc2c3c(cccc3c1=O)-c1ccccc1-2 | inactive
64 | Cc1ccc(NC(=O)CN(C)C(=O)Cn2ncc(Cl)c(Cl)c2=O)cc1 | inactive
65 | COc1cc(C2C(C#N)=C(N)Oc3cc4c(cc32)OCO4)cc(OC)c1OC (stereo not given) | inactive
